Source: PubChem
FMDV antiviral = antivirals against foot and mouth disease virus; FMDV antiviral cell-based qHTS; Potency, µM (highest dose often 57.9 µM), without a hit: at the top dose activity change, negative = inhibition, actives largely listed as inhibitors; 410,000 compounds, 1.2% hits; calls by dose curve; tested in HEK293T cells; further: read-out not given here; potency means the concentration at half of the fitted maximal effect; nearly all actives have a fitted effect of over 45% in size
HCMV antiviral = inhibitors of human cytomegalovirus | HFF cells, HCMV-luciferase reporter, 72 h; active compounds read low | activity change, negative = inhibition, % at 57.5 µM | 410,000 compounds, 4.5% hits; in the data active means activity change below about -60%; inconclusive means no clear call, values can overlap the other calls; inactive means above about -39%
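Two-dose cell screen: HFF monolayers treated with compounds and infected with luciferase-expressing HCMV at 1 PFU/cell, 72 h at 37C, then lysed for luciferase measurement.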
HCV inh = inhibitors of hepatitis C virus infection; Huh7.5.1 HCVcc-Cre infection, luciferase reporter, 44 h; 340,000 compounds, 3.4% hits; Potency, µM (highest dose often 41.8 µM), for inactives: top-dose activity change, negative = inhibition, actives largely listed as inhibitors; active means well fitted inhibition curve with a large enough effect; inconclusive means small, poorly fitted or top-dose-only effect, or another doubt; inactive means no such curve, though single readings can be large or run the other way; further: potency means the concentration at half of the fitted maximal effect
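Infectious HCVcc-Cre (~0.5 moi) was added to cells just after compound, with cells seeded 4 h earlier at 1,000 per well. Luciferase activity after 44 h culture reported infection; substrate was incubated 15 min at room temperature before reading.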
VACV Venus inh = inhibitors of vaccinia virus (Venus reporter) | Vaccinia virus Venus reporter expression, fluorescence | Potency, µM (doses to about 36.5 µM), without a hit: at the highest dose activity change, negative = inhibition, usual class: inhibitors | 330,000 compounds, 0.46% hits | AID 720580; calls by dose curve; tested in A549 cells; further: potency means the concentration at half of the fitted maximal effect; nearly all actives have a fitted effect of over 30% in size
VACV mCherry inh = vaccinia inhibition (mCherry reporter); Vaccinia virus mCherry reporter infection, fluorescence; Potency, µM (top dose mostly 36.5 µM), for the others: at the top dose activity change, negative = inhibition, hits mostly inhibitors; 310,000 compounds, 0.63% hits; calls by dose curve; tested in A549 cells; further: potency means the concentration at half of the fitted maximal effect; nearly all actives have a fitted effect of over 35% in size
Starred values were filed as active, the others as inactive; i = inactive; ? = inconclusive; . = no result given; [ ] = dose if it differs, or a comment. Compounds with a hit are over-represented: about 7.3% of the library has one in this group of screens. On the % scale 0 is the no-effect control and ±100 the full control effect.

SMILES | FMDV antiviral | HCMV antiviral | HCV inh | VACV Venus inh | VACV mCherry inh
O=C(CN1C(=O)CCSc2ccc(S(=O)(=O)N3CCCC3)cc21)Nc1cccc(F)c1 | -11% | -8 | . | -4%[7.34 µM] | -7%[7.34 µM]
O=[N+]([O-])c1cccnc1N/N=C/c1ccccc1O | 3% | -97* | ? | 13% | ?
CC(C)(C)c1ccc(C(=O)O/N=C(\N)c2ccccn2)cc1 | 0.1µM* | -99* | ? | -13% | i
CCO[C@@H]1OC(C(=O)NCc2ccccc2)=C[C@H](c2ccc3c(c2)OCO3)[C@H]1CCCO | 3% | -9 | 14% | -17% | -13%
Cc1c(O)c(CN2CCCC2)cc2c3c(c(=O)oc12)CCC3 | 4% | 88 | ? | -3% | i
CC1(C)Oc2ccc3ccc(=O)oc3c2/C(=C/N)C1=O | -22% | 6 | -17% | . | .
O=C(Nc1cccc(Cl)c1Cl)c1ccc2c(c1)N(Cc1cccc(Cl)c1)C(=O)c1ccccc1S2=O (configuration not stated) | -24% | -1 | . | -2% | -5%
CN(C)c1ncc2ncc(=O)n(Cc3cccs3)c2n1 | -23% | . | . | . | .
CCCN1C(C(=O)c2ccccc2)=C(OC(=O)C(C)(C)C)c2ccccc2S1(=O)=O | -15% | -89* | . | ? | ?
Oc1cccc2ccc(/C=C/c3cccs3)nc12 | -9% | 3 | ? | . | .
Cc1c(C(=O)NCC(C)(C)CN(C)C)cnn1-c1nccc(-c2ccccc2F)n1 | -4% | . | . | -7% | -13%
O=C(NCc1ccccc1Cl)c1ccc2c(c1)N(Cc1ccccc1)C(=O)c1ccccc1S2 | -5% | 1 | . | -9% | -14%
COCCNC(=O)CSc1nc(-c2ccccc2)[nH]c1-c1ccc(OC)cc1 | -7% | -21 | . | -4% | -9%
CC(C)Oc1ccc(C(=O)N(Cc2ccc(N(C)C)cc2)Cc2ccco2)cc1 | -10% | 28 | . | -4% | -2%
Cc1sc2nc(C3CC3)nc(SCC(=O)N3c4ccccc4CC3C)c2c1C (configuration not stated) | -3% | . | 11µM* | . | .
O=C1CCC[C@H]2[C@@H](Cc3ccccc3)[C@@H](NS(=O)(=O)c3cc(Cl)cc(Cl)c3)CC[C@]23CCCN13 | . | 28 | . | . | .
CSc1ccc(CN2CCN(C(=O)CC(C)C)CC2)cc1 | -19% | -31 | 11µM* | -12% | i
Cc1ccc2c(c1)cc1c(=O)n(CC(=O)NC3CCCCC3)nc(C)n12 | 1% | -23 | . | -6% | -20%
CN(C)S(=O)(=O)N1CCC(Oc2cccc(C(=O)NC3CCCCC3)c2)CC1 | ? | ? | 5.6µM* | -19% | i
Fc1ccc(Cn2ccc(-c3cnc(-c4ccccc4)s3)n2)cc1 | -4% | ? | 10µM* | ? | .
COc1ccc(C(C#N)CC(=O)c2ccc(OC)c(OCc3ccccc3)c2)cc1OC (configuration not stated) | ? | -70* | . | ? | -18%
O=S(=O)(NCCc1csc(-c2ccc(C(F)(F)F)cc2)n1)c1ccc2c(c1)OCCO2 | 6% | -6 | ? | 2% | ?
N#C/C(=C\c1ccc(-c2ccc([N+](=O)[O-])cc2)o1)C(=O)Nc1nc(-c2cccs2)cs1 | 0% | -22 | 10µM* | . | .
CN(c1ccccc1)S(=O)(=O)c1cccc(C(=O)Nc2ccc3c(c2)CCC3)c1 | -16% | ? | ? | -21% | -14%
c1ccc(-c2nc3ccccn3c2NCc2ccc3c(c2)OCO3)cc1 | -17% | 26 | -20% | -9% | -11%
SMILES | FMDV antiviral | HCMV antiviral | HCV inh | VACV Venus inh | VACV mCherry inh
Clc1ccc(Cn2c3c(c4ccccc42)CCc2cc4ccccc4nc2-3)cc1 | . | . | . | -9% | -3%
CN1C(=O)c2ccccc2Sc2ccc(NC(=O)COc3ccc(F)cc3)cc21 | -18% | ? | . | -20% | -7%
CCOC(=O)N1CCN(Cc2ccc3c(c2)CN(C(=O)c2noc4c2CCCC4)CCO3)CC1 | ? | . | . | -22% | -26%
COC(=O)CCCC1=CC2=C(c3ccccc3)C(=O)C(C)(OC(=O)C3CCCC3)C(=O)C2=CN1Cc1ccc2c(c1)OCO2 (configuration not stated) | -6% | -70* | 4% | -17% | -26%
O=S(Cc1ccc(Br)cc1)Cc1nnc(SCc2c(Cl)cccc2Cl)n1-c1ccccc1 (configuration not stated) | 28µM* | ? | ? | ? | ?
Cc1cccc(-n2ncc3c(N(C)C4CCCCC4)ncnc32)c1 | 18µM* | -78* | 6% | -21% | i
